According to PubChem BioAssay AID1159580 (chemical genetic matrix, 2015):
About 2,000 (36%) of roughly 5,500 compounds were called active. Another 18% or so got no clear call; they are omitted. No stated cut-off is given here; in the data, active means normalized growth mostly below about 0.91 (no sharp cut-off); inconclusive means no clear call, values can overlap the other calls; inactive means mostly above about 0.92. This is one part of the list.

Test: chemical genetic growth profiling, strain panel (AID 1159580);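 further: tested at 20 µM; growth read once vehicle control cultures reached saturation at 30 °C; 1 = growth at the plate median or of vehicle wells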
Conditions: S. cerevisiae deletion strains, growth OD

Measured: normalized growth

O=c1ccc2ccc(O)c(O)c2o1
inactive: locus YAL021C, strain ccr4, stronger effect = lower value 1.01 | locus YAL026C, strain drs2, stronger effect = lower value 1.01 | locus YAL030W, strain snc1, stronger effect = lower value 1.01 | locus YAL040C, strain CLN3, stronger effect = lower value 0.995 | locus YBL061C, strain skt5, stronger effect = lower value 1 | locus YBR009C, strain hhf1, stronger effect = lower value 1 | locus YBR023C, strain chs3, stronger effect = lower value 1 | locus YBR171W, strain sec66, stronger effect = lower value 1 | locus YBR231C, strain swc5, stronger effect = lower value 0.98 | locus YBR279W, strain paf1, stronger effect = lower value 1.01 | locus YCL011C, strain gbp2, stronger effect = lower value 1.03 | locus YCL016C, strain dcc1, stronger effect = lower value 0.996 | locus YCL061C, strain MRC1 (second series), stronger effect = lower value 0.999 | locus YCL069W, strain vba3, stronger effect = lower value 1.01 | locus YCR088W, strain abp1, stronger effect = lower value 1.01 | locus YDL005C, strain med2, stronger effect = lower value 1 | locus YDL040C, strain nat1, stronger effect = lower value 1.01 | locus YDR001C, strain nth1, stronger effect = lower value 1.02 | locus YDR069C, strain doa4, stronger effect = lower value 0.982 | locus YDR137W, strain rgp1, stronger effect = lower value 0.982 | locus YDR150W, strain NUM1, stronger effect = lower value 0.998 | locus YDR159W, strain sac3, stronger effect = lower value 0.966 | locus YDR195W, strain ref2 0.989 | locus YDR297W, strain sur2, stronger effect = lower value 1 | locus YDR334W, strain swr1, stronger effect = lower value 1.01 | locus YDR335W, strain msn5, stronger effect = lower value 1.02 | locus YDR363W, strain ESC2, stronger effect = lower value 0.961 | locus YDR392W, strain spt3, stronger effect = lower value 0.934 | locus YEL003W, strain gim4, stronger effect = lower value 1 | locus YEL037C, strain rad23, stronger effect = lower value 1.01 | locus YEL061C, strain CIN8 (second series), stronger effect = lower value 1.01 | locus YER002W, strain NOP16, stronger effect = lower value 0.996 | locus YER015W, strain faa2, stronger effect = lower value 0.999 | locus YER016W, strain bim1, stronger effect = lower value 1.02 | locus YER111C, strain swi4, stronger effect = lower value 0.999 | locus YER155C, strain BEM2 (second series), stronger effect = lower value 1 | locus YFR010W, strain ubp6, stronger effect = lower value 1.01 | locus YGL167C, strain pmr1, stronger effect = lower value 1.01 | locus YGL173C, strain kem1, stronger effect = lower value 1 | locus YGL227W, strain vid30, stronger effect = lower value 1.01 | locus YGL240W, strain doc1, stronger effect = lower value 0.986 | locus YGL253W, strain hxk2, stronger effect = lower value 1.03 | locus YGR078C, strain PAC10, stronger effect = lower value 0.994 | locus YGR229C, strain SMI1, stronger effect = lower value 1.03 | locus YHR013C, strain ard1, stronger effect = lower value 0.997 | locus YHR027C, strain rpn1, stronger effect = lower value 1 | locus YHR030C, strain SLT2, stronger effect = lower value 0.98 | locus YHR079C, strain IRE1, stronger effect = lower value 0.96 | locus YHR142W, strain chs7, stronger effect = lower value 1.05 | locus YJL092W, strain hpr5, stronger effect = lower value 1.01 | locus YJL095W, strain BCK1 (second series), stronger effect = lower value 1 | locus YJL095W, strain BCK1, stronger effect = lower value 0.978 | locus YJL115W, strain asf1, stronger effect = lower value 1.01 | locus YJL129C, strain trk1, stronger effect = lower value 0.999 | locus YJL154C, strain vps35, stronger effect = lower value 1.01 | locus YJL164C, strain tpk1, stronger effect = lower value 1 | locus YJL166W, strain qcr8, stronger effect = lower value 1.02 | locus YJL187C, strain SWE1, stronger effect = lower value 1.02 | locus YJR066W, strain TOR1, stronger effect = lower value 0.924 | locus YJR075W, strain HOC1, stronger effect = lower value 1.05 | locus YKL160W, strain elf1, stronger effect = lower value 1 | locus YKR026C, strain gcn3, stronger effect = lower value 1.01 | locus YKR091W, strain srl3, stronger effect = lower value 1.01 | locus YLL001W, strain dnm1, stronger effect = lower value 0.996 | locus YLL026W, stronger effect = lower value 1 | locus YLL041C, strain sdh2, stronger effect = lower value 1.01 | locus YLR027C, strain aat2, stronger effect = lower value 0.993 | locus YLR113W, strain HOG1, stronger effect = lower value 1.01 | locus YLR221C, strain rsa3, stronger effect = lower value 0.991 | locus YLR258W, strain gsy2, stronger effect = lower value 1.01 | locus YLR262C, strain YPT6 (second series), stronger effect = lower value 1.02 | locus YLR320W, strain mms22, stronger effect = lower value 1.01 | locus YLR342W, strain FKS1, stronger effect = lower value 1.01 | locus YLR357W, strain rsc2, stronger effect = lower value 1 | locus YLR370C, strain arc18, stronger effect = lower value 1.01 | locus YLR384C, strain iki3, stronger effect = lower value 0.981 | locus YML120C, strain ndi1, stronger effect = lower value 1 | locus YMR058W, strain fet3, stronger effect = lower value 1.01 | locus YMR125W, strain sto1, stronger effect = lower value 1 | locus YMR129W, stronger effect = lower value 1.01 | locus YMR205C, strain PFK2, stronger effect = lower value 1.01 | locus YMR231W, strain pep5, stronger effect = lower value 0.998 | locus YMR307W, strain GAS1, stronger effect = lower value 1.03 | locus YNL071W, strain lat1, stronger effect = lower value 1.02 | locus YNL153C, strain GIM3, stronger effect = lower value 1.2 | locus YNL175C, strain NOP13, stronger effect = lower value 0.974 | locus YNL183C, strain NPR1, stronger effect = lower value 0.94 | locus YNL197C, strain WHI3, stronger effect = lower value 0.979 | locus YNL209W, strain ssb2, stronger effect = lower value 0.994 | locus YNL224C, strain SQS1, stronger effect = lower value 0.99 | locus YNL248C, strain rpa49, stronger effect = lower value 1.04 | locus YNL322C, strain KRE1 (second series), stronger effect = lower value 0.994 | locus YNR049C, strain mso1, stronger effect = lower value 0.999 | locus YOR001W, strain rrp6, stronger effect = lower value 0.979 | locus YOR070C, strain gyp1, stronger effect = lower value 0.991 | locus YOR080W, strain dia2, stronger effect = lower value 0.986 | locus YOR083W, strain WHI5 (second series), stronger effect = lower value 1.02 | locus YOR083W, strain WHI5, stronger effect = lower value 0.999 | locus YOR106W, strain vam3, stronger effect = lower value 0.99 | locus YOR231W, strain MKK1, stronger effect = lower value 0.966 | locus YOR265W, strain rbl2, stronger effect = lower value 1.01 | locus YOR270C, strain vph1, stronger effect = lower value 1 | locus YOR290C, strain snf2, stronger effect = lower value 0.98 | locus YPL051W, strain arl3, stronger effect = lower value 1 | locus YPL078C, strain atp4, stronger effect = lower value 1.01 | locus YPL106C, strain sse1, stronger effect = lower value 0.967 | locus YPL240C, strain hsp82, stronger effect = lower value 1.01 | locus YPL256C, strain CLN2, stronger effect = lower value 0.989
